In publication PMC11062922 (Nature Chemical Biology, 2023):
Read-outs that look alike come from different tables or passages of the source.

Key:
ABL1 = tested on: ABL1; design: species or system human, MV4-11 + K-562 + COLO205 + SK-N-BE2 + OVCAR-8; details: read-out: apparent Kd, compound concentrations: 100 nM and 1000 nM (sheet 'Samples'), n = 1
ABL2 = tested on: ABL2; design: species or system human, MV4-11 + K-562 + COLO205 + SK-N-BE2 + OVCAR-8; details: read-out: apparent Kd, compound concentrations: 100 nM and 1000 nM (sheet 'Samples'), n = 1
BCR = tested on: BCR; design: species or system human, MV4-11 + K-562 + COLO205 + SK-N-BE2 + OVCAR-8; details: read-out: apparent Kd, compound concentrations: 100 nM and 1000 nM (sheet 'Samples'), n = 1
CLK1 = tested on: CLK1; design: species or system human, MV4-11 + K-562 + COLO205 + SK-N-BE2 + OVCAR-8; details: read-out: apparent Kd, compound concentrations: 100 nM and 1000 nM (sheet 'Samples'), n = 1
CSNK2A2 = tested on: CSNK2A2; design: species or system human, MV4-11 + K-562 + COLO205 + SK-N-BE2 + OVCAR-8; details: read-out: apparent Kd, compound concentrations: 100 nM and 1000 nM (sheet 'Samples'), n = 1
GAK = tested on: GAK; design: species or system human, MV4-11 + K-562 + COLO205 + SK-N-BE2 + OVCAR-8; details: read-out: apparent Kd; compound concentrations: 100 nM and 1000 nM (sheet 'Samples'), CATDS: 2.92049494926887E-2; n = 1
AAK1 = tested on: AAK1; design: species or system human, MV4-11 + K-562 + COLO205 + SK-N-BE2 + OVCAR-8; details: read-out: apparent Kd, compound concentrations: 100 nM and 1000 nM (sheet 'Samples'), n = 1
Q6ZSR9 = Q6ZSR9 (human, UniProt Q6ZSR9); design: species or system MV4-11 + K-562 + COLO205 + SK-N-BE2 + OVCAR-8; details: read-out: apparent Kd, compound concentrations: 100 nM and 1000 nM (sheet 'Samples'), n = 1
EGFR = tested on: EGFR; design: species or system human, MV4-11 + K-562 + COLO205 + SK-N-BE2 + OVCAR-8; details: read-out: apparent Kd, compound concentrations: 100 nM and 1000 nM (sheet 'Samples'), n = 1
FRK = tested on: FRK; design: species or system human, MV4-11 + K-562 + COLO205 + SK-N-BE2 + OVCAR-8; details: read-out: apparent Kd, compound concentrations: 100 nM and 1000 nM (sheet 'Samples'), n = 1
FYN = tested on: FYN; design: species or system human, MV4-11 + K-562 + COLO205 + SK-N-BE2 + OVCAR-8; details: read-out: apparent Kd, compound concentrations: 100 nM and 1000 nM (sheet 'Samples'), n = 1
HCK = tested on: HCK; design: species or system human, MV4-11 + K-562 + COLO205 + SK-N-BE2 + OVCAR-8; details: read-out: apparent Kd, compound concentrations: 100 nM and 1000 nM (sheet 'Samples'), n = 1
LCK = tested on: LCK; design: species or system human, MV4-11 + K-562 + COLO205 + SK-N-BE2 + OVCAR-8; details: read-out: apparent Kd, compound concentrations: 100 nM and 1000 nM (sheet 'Samples'), n = 1
LYN = tested on: LYN; design: species or system human, MV4-11 + K-562 + COLO205 + SK-N-BE2 + OVCAR-8; details: read-out: apparent Kd, compound concentrations: 100 nM and 1000 nM (sheet 'Samples'), n = 1
PTK6 = tested on: PTK6; design: species or system human, MV4-11 + K-562 + COLO205 + SK-N-BE2 + OVCAR-8; details: read-out: apparent Kd, compound concentrations: 100 nM and 1000 nM (sheet 'Samples'), n = 1
RIPK2 = tested on: RIPK2; design: species or system human, MV4-11 + K-562 + COLO205 + SK-N-BE2 + OVCAR-8; details: read-out: apparent Kd; compound concentrations: 100 nM and 1000 nM (sheet 'Samples'), CATDS: 5.5547059533083698E-2; n = 1
RIPK3 = tested on: RIPK3; design: species or system human, MV4-11 + K-562 + COLO205 + SK-N-BE2 + OVCAR-8; details: read-out: apparent Kd; compound concentrations: 100 nM and 1000 nM (sheet 'Samples'), CATDS: 2.6794845522232699E-2; n = 1
YES1 = tested on: YES1; design: species or system human, MV4-11 + K-562 + COLO205 + SK-N-BE2 + OVCAR-8; details: read-out: apparent Kd, compound concentrations: 100 nM and 1000 nM (sheet 'Samples'), n = 1
RET = tested on: RET; design: species or system human, MV4-11 + K-562 + COLO205 + SK-N-BE2 + OVCAR-8; details: read-out: apparent Kd; compound concentrations: 100 nM and 1000 nM (sheet 'Samples'), CATDS: 2.6340417566827701E-2; n = 1

Q6ZSR9, sequence (Q6ZSR9 whole entry, looked up): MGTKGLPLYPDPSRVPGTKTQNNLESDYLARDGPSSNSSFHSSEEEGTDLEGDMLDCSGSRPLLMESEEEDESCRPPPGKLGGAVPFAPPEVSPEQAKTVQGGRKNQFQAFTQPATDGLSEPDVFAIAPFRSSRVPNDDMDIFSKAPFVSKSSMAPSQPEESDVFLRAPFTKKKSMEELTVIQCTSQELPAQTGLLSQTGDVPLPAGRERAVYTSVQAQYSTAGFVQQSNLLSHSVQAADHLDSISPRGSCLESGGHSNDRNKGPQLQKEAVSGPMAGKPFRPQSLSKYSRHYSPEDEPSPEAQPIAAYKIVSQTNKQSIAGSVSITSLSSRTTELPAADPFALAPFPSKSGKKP

## COc1cccc(-n2ncc3c(N/N=C/c4ccc(C(=O)NCCN(C)C)cc4)ncnc32)c1.Cl [GW784307A]
ABL1; CATDS: 7.2174093506066003E-2
  potency estimated from few doses: 114 nM
ABL2; CATDS: 3.8634429049696897E-2
  potency estimated from few doses: 479 nM
BCR; CATDS: 0.110130424240114
  potency estimated from few doses: 53.4 nM
CLK1; CATDS: 2.9878019560437799E-2
  potency estimated from few doses: 1060 nM
CSNK2A2; CATDS: 8.6711561514054597E-2
  potency estimated from few doses: 80.9 nM
GAK
  potency estimated from few doses: 1160 nM

## Cn1cc(C2=C(c3cn(CCCO)c4ccccc34)C(=O)NC2=O)c2ccccc21 [RO0317377-000]
AAK1; CATDS: 0.115071291343016
  potency estimated from few doses: 1300 nM
Q6ZSR9; CATDS: 0.107617362332997
  potency estimated from few doses: 1540 nM

## O=C1N=C(NCCc2cccc(F)c2)S/C1=C\c1ccc2ncccc2c1 [RO4508344-000]
AAK1; CATDS: 0.102414054055007
  potency estimated from few doses: 806 nM
CLK1; CATDS: 0.18459427931802
  potency estimated from few doses: 278 nM
CSNK2A2; CATDS: 0.12392603207531599
  potency estimated from few doses: 541 nM
Q6ZSR9; CATDS: 9.5289389413805506E-2
  potency estimated from few doses: 958 nM

## COc1cc(Nc2nccc(N3CCC(NC(=O)C4COc5ccccc5O4)C3)n2)cc(OC)c1OC (centres unmarked) [GSK1379761A]
AAK1; CATDS: 0.26357344915845798
  potency estimated from few doses: 1120 nM
Q6ZSR9; CATDS: 0.25714063136794202
  potency estimated from few doses: 1170 nM

## Cl.Cl.Cl.c1ccc(Oc2ccc(Nc3ccnc4cc(-c5ccc(CN6CCNCC6)o5)ccc34)cc2)nc1.c1ccc(Oc2ccc(Nc3ccnc4cc(-c5ccc(CN6CCNCC6)o5)ccc34)cc2)nc1 [GW567142A]
ABL1; CATDS: 0.106160515103876
  potency estimated from few doses: 36.7 nM
ABL2; CATDS: 3.7512936282147198E-2
  potency estimated from few doses: 226 nM
BCR; CATDS: 2.8038265853645699E-2
  potency estimated from few doses: 446 nM
EGFR; CATDS: 4.6801095990659902E-2
  potency estimated from few doses: 143 nM
FRK; CATDS: 2.55518807835587E-2
  potency estimated from few doses: 566 nM
FYN; CATDS: 5.8978422577379903E-2
  potency estimated from few doses: 93.1 nM
HCK; CATDS: 9.4879616105776998E-2
  potency estimated from few doses: 43.2 nM
LCK; CATDS: 2.9875488877577801E-2
  potency estimated from few doses: 381 nM
LYN; CATDS: 2.5031582152460801E-2
  potency estimated from few doses: 598 nM
PTK6; CATDS: 5.6771173878132498E-2
  potency estimated from few doses: 99.7 nM
RIPK2
  potency estimated from few doses: 104 nM
RIPK3
  potency estimated from few doses: 500 nM
YES1; CATDS: 0.102310323687496
  potency estimated from few doses: 38.7 nM

## COc1cc(Nc2nccc(N3CCC(NC(=O)c4cccc(C#N)c4)C3)n2)cc(OC)c1OC (centres unmarked) [GSK1379751A]
AAK1; CATDS: 0.20949591044902
  potency estimated from few doses: 786 nM
Q6ZSR9; CATDS: 0.206433255862257
  potency estimated from few doses: 810 nM

## COc1cccc(-n2cnc3c(N/N=C/c4ccncc4)ncnc32)c1 [GW813360X]
ABL1; CATDS: 0.132287686029187
  potency estimated from few doses: 2030 nM
ABL2; CATDS: 0.19344614583088601
  potency estimated from few doses: 869 nM
BCR; CATDS: 0.226928346430948
  potency estimated from few doses: 659 nM

## Cn1cc(-c2ccc3c(c2)CCN3C(=O)Cc2cc(F)cc(C(F)(F)F)c2)c2c(N)ncnc21 [GSK2635225A]
ABL1; CATDS: 0.14527180827686201
  potency estimated from few doses: 1130 nM
ABL2; CATDS: 0.18446738219414099
  potency estimated from few doses: 647 nM

## Cn1cc(-c2ccc3c(c2)CCN3C(=O)Cc2cccc(Cl)c2)c2c(N)ncnc21 [GSK2606590A]
ABL1; CATDS: 0.26932988266552799
  potency estimated from few doses: 1720 nM

## CNC(=O)c1ccccc1Nc1nc(Nc2cccc(CS(C)(=O)=O)c2)ncc1C.O=CO [GSK1520489A]
ABL1; CATDS: 1.34944121173274E-2
  potency estimated from few doses: 401 nM
ABL2; CATDS: 1.36244790700583E-2
  potency estimated from few doses: 389 nM
BCR; CATDS: 1.52044449937046E-2
  potency estimated from few doses: 280 nM
CLK1; CATDS: 2.0431825511786902E-2
  potency estimated from few doses: 131 nM
CSNK2A2; CATDS: 1.1107914266042299E-2
  potency estimated from few doses: 807 nM
EGFR; CATDS: 1.37119506592154E-2
  potency estimated from few doses: 382 nM
FRK; CATDS: 1.0457896251618699E-2
  potency estimated from few doses: 1050 nM
FYN; CATDS: 1.4785651294397E-2
  potency estimated from few doses: 304 nM
HCK; CATDS: 2.2518734177974401E-2
  potency estimated from few doses: 105 nM
LCK; CATDS: 2.8625863065429399E-2
  potency estimated from few doses: 63 nM
LYN; CATDS: 1.17680848685595E-2
  potency estimated from few doses: 643 nM
PTK6; CATDS: 5.57669232791278E-2
  potency estimated from few doses: 19.7 nM
Q6ZSR9; CATDS: 1.0084125464563E-2
  potency estimated from few doses: 1260 nM
RET
  potency estimated from few doses: 74.6 nM
YES1; CATDS: 2.28565858871594E-2
  potency estimated from few doses: 101 nM
